From ChEMBL document CHEMBL1961873, “Compounds: GSK PKIS; Assays: Nanosyn kinase panel” (2012)

Key:
[1] = target: Tyrosine-protein kinase Fer (Homo sapiens) (UniProt P16591); conditions: at 1 µM
[2] = target: Tyrosine-protein kinase Fes/Fps (Homo sapiens) (UniProt P07332); conditions: at 0.1 µM
[3] = target: Tyrosine-protein kinase Fes/Fps (Homo sapiens) (UniProt P07332); conditions: at 1 µM
[4] = target: Fibroblast growth factor receptor 1 (Homo sapiens) (UniProt P11362); conditions: at 0.1 µM
[5] = target: Fibroblast growth factor receptor 1 (Homo sapiens) (UniProt P11362); conditions: at 1 µM
[6] = target: Fibroblast growth factor receptor 2 (Homo sapiens) (UniProt P21802); conditions: at 0.1 µM
[7] = target: Fibroblast growth factor receptor 2 (Homo sapiens) (UniProt P21802); conditions: at 1 µM
[8] = target: Fibroblast growth factor receptor 3 (Homo sapiens) (UniProt P22607); conditions: at 0.1 µM
[9] = target: Fibroblast growth factor receptor 3 (Homo sapiens) (UniProt P22607); conditions: at 1 µM
[10] = target: Fibroblast growth factor receptor 4 (Homo sapiens) (UniProt P22455); conditions: at 0.1 µM
[11] = target: Fibroblast growth factor receptor 4 (Homo sapiens) (UniProt P22455); conditions: at 1 µM
[12] = target: Tyrosine-protein kinase Fgr (Homo sapiens) (UniProt P09769); conditions: at 0.1 µM
[13] = target: Tyrosine-protein kinase Fgr (Homo sapiens) (UniProt P09769); conditions: at 1 µM
[14] = target: Vascular endothelial growth factor receptor 1 (Homo sapiens) (UniProt P17948); conditions: at 0.1 µM
[15] = target: Vascular endothelial growth factor receptor 1 (Homo sapiens) (UniProt P17948); conditions: at 1 µM
[16] = target: Receptor-type tyrosine-protein kinase FLT3 (Homo sapiens) (UniProt P36888); conditions: at 0.1 µM
[17] = target: Receptor-type tyrosine-protein kinase FLT3 (Homo sapiens) (UniProt P36888); conditions: at 1 µM
[18] = test system: T1, Receptor-type tyrosine-protein kinase FLT3 (Homo sapiens), P36888 [D835Y]; conditions: at 0.1 µM
T1 sequence (whole entry): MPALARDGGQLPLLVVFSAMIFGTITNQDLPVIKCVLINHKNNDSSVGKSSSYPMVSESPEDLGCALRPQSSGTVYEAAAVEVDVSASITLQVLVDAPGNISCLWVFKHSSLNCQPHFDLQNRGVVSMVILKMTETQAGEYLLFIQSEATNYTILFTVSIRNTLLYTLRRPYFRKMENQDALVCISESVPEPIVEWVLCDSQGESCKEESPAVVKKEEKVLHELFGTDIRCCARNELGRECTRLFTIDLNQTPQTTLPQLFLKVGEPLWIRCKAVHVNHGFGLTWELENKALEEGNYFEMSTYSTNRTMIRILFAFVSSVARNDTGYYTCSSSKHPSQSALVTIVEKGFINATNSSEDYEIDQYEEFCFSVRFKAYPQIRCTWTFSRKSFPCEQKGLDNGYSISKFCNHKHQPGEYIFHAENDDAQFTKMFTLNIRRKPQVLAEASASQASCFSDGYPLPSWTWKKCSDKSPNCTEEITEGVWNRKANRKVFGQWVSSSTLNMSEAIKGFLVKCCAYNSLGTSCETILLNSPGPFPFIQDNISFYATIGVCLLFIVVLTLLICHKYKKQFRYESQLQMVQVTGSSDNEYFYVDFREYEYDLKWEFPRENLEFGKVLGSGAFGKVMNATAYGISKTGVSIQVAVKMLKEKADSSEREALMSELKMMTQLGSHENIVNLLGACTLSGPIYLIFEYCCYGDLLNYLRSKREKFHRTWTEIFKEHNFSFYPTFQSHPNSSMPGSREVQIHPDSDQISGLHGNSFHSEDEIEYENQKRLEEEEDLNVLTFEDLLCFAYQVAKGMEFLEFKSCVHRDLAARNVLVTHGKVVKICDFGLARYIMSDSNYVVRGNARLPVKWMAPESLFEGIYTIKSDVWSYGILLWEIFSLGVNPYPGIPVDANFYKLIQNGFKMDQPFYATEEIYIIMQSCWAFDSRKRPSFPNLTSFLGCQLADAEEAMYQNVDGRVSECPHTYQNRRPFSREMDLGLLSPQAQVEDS

[19] = target: Non-receptor tyrosine-protein kinase TYK2 (Homo sapiens) (UniProt P29597); conditions: at 1 µM;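 note: values are mean percent inhibition of TYK2 kinase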
[20] = target: T2, Tyrosine-protein kinase receptor TYRO3 (Homo sapiens) (UniProt Q06418); conditions: at 0.1 µM;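 note: reported percentages are averaged inhibition values of TYRO3 kinase activity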
T2 sequence (whole entry): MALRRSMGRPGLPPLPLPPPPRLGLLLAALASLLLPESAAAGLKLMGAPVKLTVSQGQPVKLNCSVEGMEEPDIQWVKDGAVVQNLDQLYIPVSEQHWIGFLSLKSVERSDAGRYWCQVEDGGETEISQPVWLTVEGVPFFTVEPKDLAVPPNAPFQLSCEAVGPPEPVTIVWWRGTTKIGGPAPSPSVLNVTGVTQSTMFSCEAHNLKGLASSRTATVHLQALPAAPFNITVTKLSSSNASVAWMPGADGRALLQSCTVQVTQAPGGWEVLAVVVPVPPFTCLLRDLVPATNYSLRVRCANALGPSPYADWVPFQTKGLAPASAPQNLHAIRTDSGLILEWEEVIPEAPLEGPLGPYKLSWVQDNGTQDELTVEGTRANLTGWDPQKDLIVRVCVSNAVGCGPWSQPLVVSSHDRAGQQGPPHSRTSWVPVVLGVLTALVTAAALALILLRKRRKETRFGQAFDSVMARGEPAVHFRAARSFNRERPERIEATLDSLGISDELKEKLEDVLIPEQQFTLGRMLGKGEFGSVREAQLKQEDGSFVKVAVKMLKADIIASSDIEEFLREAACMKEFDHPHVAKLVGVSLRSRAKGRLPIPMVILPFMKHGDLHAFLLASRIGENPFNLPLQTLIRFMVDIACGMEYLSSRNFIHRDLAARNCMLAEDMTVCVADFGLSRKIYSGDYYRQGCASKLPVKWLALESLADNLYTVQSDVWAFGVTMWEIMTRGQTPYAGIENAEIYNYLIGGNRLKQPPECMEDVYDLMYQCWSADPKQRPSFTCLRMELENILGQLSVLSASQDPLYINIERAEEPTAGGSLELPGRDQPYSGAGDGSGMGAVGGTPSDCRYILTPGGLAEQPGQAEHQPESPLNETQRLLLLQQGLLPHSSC

Sequence of Fibroblast growth factor receptor 1 (Homo sapiens) (P11362 22-822 limits assumed): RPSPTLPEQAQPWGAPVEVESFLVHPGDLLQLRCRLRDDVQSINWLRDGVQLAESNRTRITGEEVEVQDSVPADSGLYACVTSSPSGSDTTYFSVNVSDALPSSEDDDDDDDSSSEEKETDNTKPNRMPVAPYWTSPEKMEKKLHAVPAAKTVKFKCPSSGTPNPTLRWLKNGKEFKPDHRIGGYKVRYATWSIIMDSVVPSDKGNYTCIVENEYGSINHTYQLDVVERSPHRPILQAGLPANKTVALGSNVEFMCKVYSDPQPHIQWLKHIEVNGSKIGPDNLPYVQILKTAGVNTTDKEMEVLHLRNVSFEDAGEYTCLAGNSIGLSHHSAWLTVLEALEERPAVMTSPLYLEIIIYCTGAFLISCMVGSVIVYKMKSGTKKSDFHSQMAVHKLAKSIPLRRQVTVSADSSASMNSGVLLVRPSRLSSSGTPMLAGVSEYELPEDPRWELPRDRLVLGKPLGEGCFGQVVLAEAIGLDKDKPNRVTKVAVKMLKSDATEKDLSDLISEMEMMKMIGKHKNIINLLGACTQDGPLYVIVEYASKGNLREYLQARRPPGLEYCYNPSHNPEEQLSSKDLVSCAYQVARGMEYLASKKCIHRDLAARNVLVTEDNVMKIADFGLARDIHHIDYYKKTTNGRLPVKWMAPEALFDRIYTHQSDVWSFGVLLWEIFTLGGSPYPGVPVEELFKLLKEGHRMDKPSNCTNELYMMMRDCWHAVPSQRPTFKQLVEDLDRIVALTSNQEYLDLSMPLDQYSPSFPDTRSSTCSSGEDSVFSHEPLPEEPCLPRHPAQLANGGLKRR
Sequence of Tyrosine-protein kinase Fer (Homo sapiens) (P16591 whole entry, looked up): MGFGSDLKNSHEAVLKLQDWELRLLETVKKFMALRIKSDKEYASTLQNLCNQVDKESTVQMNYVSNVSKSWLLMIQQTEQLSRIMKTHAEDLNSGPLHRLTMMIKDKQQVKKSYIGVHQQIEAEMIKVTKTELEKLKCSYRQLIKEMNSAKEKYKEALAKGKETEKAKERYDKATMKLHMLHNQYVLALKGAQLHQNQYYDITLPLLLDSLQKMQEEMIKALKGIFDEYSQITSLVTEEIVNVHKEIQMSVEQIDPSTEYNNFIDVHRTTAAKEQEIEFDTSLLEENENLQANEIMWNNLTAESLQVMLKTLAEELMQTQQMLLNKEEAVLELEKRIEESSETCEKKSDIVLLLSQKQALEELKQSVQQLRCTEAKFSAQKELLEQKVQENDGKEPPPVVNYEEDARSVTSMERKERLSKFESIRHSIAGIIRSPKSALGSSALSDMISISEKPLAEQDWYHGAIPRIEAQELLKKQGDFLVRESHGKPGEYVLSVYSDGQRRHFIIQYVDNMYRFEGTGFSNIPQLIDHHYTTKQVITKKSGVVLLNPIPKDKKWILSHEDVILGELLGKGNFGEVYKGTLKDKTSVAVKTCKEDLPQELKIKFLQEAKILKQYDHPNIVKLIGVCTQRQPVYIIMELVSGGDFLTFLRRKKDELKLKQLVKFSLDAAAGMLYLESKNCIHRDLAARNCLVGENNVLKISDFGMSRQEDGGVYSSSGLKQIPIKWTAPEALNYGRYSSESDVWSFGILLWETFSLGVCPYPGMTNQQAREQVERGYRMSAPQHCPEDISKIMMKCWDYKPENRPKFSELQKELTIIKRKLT
Sequence of Tyrosine-protein kinase Fes/Fps (Homo sapiens) (P07332 whole entry): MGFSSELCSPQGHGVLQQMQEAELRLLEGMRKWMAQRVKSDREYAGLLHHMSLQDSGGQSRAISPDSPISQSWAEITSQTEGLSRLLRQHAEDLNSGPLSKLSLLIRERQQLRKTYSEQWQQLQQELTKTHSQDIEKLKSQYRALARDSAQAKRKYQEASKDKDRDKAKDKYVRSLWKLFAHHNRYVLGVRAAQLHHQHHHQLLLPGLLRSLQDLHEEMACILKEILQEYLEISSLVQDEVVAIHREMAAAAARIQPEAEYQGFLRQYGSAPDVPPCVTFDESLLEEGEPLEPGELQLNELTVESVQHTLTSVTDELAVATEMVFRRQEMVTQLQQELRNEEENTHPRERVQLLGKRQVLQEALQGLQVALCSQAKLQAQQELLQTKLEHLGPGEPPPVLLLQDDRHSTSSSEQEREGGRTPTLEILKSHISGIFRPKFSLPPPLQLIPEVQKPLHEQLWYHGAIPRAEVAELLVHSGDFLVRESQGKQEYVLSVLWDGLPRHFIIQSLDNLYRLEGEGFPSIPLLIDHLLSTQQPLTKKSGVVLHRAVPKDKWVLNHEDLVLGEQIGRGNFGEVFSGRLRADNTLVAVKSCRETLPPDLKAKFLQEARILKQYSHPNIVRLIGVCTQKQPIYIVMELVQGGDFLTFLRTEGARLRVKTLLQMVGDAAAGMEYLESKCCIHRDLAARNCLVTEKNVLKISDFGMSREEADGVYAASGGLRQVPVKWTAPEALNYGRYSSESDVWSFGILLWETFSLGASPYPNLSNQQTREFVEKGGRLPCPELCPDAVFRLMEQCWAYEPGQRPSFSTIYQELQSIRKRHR
Sequence of Fibroblast growth factor receptor 3 (Homo sapiens) (P22607 23-806 limits assumed): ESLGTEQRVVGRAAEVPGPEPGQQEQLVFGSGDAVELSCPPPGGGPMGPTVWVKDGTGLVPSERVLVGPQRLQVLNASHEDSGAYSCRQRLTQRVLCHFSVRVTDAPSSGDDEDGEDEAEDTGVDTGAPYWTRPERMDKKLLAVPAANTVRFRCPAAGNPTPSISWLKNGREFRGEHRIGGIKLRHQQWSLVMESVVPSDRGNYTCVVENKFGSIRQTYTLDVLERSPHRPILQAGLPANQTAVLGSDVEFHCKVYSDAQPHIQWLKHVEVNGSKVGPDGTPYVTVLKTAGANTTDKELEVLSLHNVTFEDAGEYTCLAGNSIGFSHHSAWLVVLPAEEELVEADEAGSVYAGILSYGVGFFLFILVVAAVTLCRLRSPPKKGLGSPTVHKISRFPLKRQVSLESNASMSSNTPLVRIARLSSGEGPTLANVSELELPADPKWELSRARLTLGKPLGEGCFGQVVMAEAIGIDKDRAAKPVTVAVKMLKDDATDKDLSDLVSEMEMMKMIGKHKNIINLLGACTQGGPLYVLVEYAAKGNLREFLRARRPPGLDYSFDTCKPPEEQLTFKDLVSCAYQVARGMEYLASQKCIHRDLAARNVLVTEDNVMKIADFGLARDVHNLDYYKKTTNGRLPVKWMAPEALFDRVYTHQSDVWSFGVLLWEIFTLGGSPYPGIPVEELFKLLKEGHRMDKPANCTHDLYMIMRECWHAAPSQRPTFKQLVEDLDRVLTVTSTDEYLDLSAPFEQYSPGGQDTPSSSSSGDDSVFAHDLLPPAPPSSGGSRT
Sequence of Vascular endothelial growth factor receptor 1 (Homo sapiens) (P17948 whole entry): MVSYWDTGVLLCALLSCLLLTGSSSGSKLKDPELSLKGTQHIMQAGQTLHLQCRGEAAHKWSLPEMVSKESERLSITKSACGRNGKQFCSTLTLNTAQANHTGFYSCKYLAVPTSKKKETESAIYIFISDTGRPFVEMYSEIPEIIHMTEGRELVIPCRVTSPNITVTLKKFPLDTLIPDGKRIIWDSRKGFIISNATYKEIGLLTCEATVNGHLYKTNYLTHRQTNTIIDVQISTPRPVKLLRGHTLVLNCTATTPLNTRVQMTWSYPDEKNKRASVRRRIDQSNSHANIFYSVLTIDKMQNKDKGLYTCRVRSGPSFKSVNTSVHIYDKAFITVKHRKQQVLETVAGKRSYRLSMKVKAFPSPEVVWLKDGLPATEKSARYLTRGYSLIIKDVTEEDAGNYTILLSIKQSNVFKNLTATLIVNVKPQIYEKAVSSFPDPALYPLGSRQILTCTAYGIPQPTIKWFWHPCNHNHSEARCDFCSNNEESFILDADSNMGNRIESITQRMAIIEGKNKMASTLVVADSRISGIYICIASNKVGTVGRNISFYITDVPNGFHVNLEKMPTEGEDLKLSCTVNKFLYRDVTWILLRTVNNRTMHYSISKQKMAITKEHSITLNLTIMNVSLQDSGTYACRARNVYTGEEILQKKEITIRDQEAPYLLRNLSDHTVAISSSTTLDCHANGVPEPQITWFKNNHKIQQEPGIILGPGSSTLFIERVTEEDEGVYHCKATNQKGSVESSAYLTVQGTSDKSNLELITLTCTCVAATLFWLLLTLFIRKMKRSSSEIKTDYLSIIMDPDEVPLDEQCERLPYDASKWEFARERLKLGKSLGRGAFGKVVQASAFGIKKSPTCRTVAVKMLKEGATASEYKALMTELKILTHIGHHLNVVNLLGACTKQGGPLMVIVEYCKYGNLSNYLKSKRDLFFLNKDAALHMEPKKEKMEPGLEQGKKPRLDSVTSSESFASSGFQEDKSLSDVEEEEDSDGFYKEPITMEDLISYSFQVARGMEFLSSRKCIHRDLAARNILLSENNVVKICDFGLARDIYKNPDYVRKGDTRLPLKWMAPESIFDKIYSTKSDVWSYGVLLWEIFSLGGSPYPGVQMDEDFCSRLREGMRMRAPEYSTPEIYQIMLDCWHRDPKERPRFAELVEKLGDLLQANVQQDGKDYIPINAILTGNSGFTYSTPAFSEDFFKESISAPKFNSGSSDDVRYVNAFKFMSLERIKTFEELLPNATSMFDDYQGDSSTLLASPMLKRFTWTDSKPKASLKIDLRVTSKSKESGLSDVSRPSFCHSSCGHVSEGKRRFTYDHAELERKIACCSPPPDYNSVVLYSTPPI
Sequence of Tyrosine-protein kinase Fgr (Homo sapiens) (P09769 2-529 limits assumed): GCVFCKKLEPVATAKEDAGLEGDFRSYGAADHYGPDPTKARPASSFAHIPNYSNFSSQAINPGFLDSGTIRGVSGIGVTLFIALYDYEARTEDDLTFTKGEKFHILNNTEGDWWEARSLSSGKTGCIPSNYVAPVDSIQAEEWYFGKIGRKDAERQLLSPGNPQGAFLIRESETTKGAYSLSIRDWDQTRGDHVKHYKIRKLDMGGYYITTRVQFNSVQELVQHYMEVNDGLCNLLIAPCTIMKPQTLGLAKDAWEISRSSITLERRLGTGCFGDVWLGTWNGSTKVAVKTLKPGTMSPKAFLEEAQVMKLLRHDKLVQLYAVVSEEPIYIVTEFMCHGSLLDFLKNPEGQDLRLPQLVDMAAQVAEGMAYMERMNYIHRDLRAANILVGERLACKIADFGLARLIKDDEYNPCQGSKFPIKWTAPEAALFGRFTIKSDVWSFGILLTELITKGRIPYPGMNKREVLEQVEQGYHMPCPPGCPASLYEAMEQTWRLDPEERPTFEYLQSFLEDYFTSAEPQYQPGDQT

SMILES	inhibition [1]	inhibition [2]	inhibition [3]	inhibition [4]	inhibition [5]	inhibition [6]	inhibition [7]	inhibition [8]	inhibition [9]	inhibition [10]	inhibition [11]	inhibition [12]	inhibition [13]	inhibition [14]	inhibition [15]	inhibition [16]	inhibition [17]	inhibition [18]	inhibition [19]	inhibition [20]
COc1cc(/C=N/Nc2ncnc3c2cnn3C(C)C)ccc1O	7.03%	1.26%	5.37%	-0.65%	2.77%	1.99%	7.97%	1.62%	7.76%	-8.41%	1.4%	9.02%	40.4%	-0.74%	3.88%	2.52%	22.7%	-2.61%	4.77%	4.41%
COC(=O)c1ccc2c(c1)C(=Cc1cc(Br)c(O)c(Br)c1)C(=O)N2	7.48%	3.27%	4.01%	3.15%	6.87%	7.19%	8.86%	8.03%	5.51%	4.35%	3.36%	0.15%	9.32%	2.43%	2.64%	5.48%	7.6%	-0.04%	51.5%	2.46%
COc1ccc(-c2nn3ncccc3c2-c2ccnc(Nc3cccc(C(F)(F)F)c3)n2)cc1	1.69%	3.15%	2.54%	1.38%	-1.86%	2.73%	0.17%	2.6%	4.58%	1.02%	0.55%	10.2%	42.1%	4.29%	10.2%	1.01%	1.12%	-4.47%	-0.27%	1.68%
O=C1Nc2ccc(-c3cccnc3)cc2C1=Cc1cc(Br)c(O)c(Br)c1	9.05%	2.71%	2.85%	4.47%	1.74%	3.81%	5.51%	9.43%	8.18%	1.39%	3.07%	1.1%	7.55%	2.53%	2.06%	1.83%	7.91%	11.8%	6.13%	3.07%
CCCN1CCCC(c2ccc(Nc3nc(Nc4cc(F)ccc4C(N)=O)c4cc[nH]c4n3)c(OC)c2)C1 (centres undefined)	84.4%	61.4%	81.3%	3.11%	3.44%	4.31%	5.74%	5.86%	4.56%	0.72%	12.2%	4.94%	7.28%	2.54%	0.66%	3.86%	13.1%	5.98%	-3.62%	4.74%
NS(=O)(=O)c1cccc(-c2cc3ccncc3cc2OCc2ccccc2)c1	4.16%	4.25%	7.11%	8.63%	10.7%	9.37%	15.6%	8.37%	13%	0.02%	3.21%	1.58%	7.39%	1.89%	3.8%	4.34%	2.96%	1.09%	-5.35%	2.68%
CS(=O)(=O)Nc1cccc(-c2ccc3c(NC(=O)C4CC4)n[nH]c3c2)c1	0.02%	0.9%	1.23%	-6.27%	0.55%	-3.44%	5.34%	1.56%	2.41%	-5.5%	-2.02%	-0.31%	4.5%	-2.92%	-1.44%	0.45%	0.14%	-1.25%	-0.54%	2.53%
COc1cc2ncnc(Nc3ccc4c(cnn4Cc4ccccc4)c3)c2cc1OC	7.92%	2.06%	2%	-0.45%	3.82%	3.33%	7.69%	3.3%	3.13%	-0.15%	-0.35%	18.4%	44.2%	0.61%	3.06%	4.33%	5.83%	-2.99%	-3.38%	1.85%
CC(C)c1ccc(Nc2nccc(-c3cnn4ncccc34)n2)cc1	16%	5.26%	25.5%	4.84%	4.17%	0.37%	7.86%	7.5%	6.25%	2.11%	3.28%	3.66%	7.87%	3.33%	10.9%	16.1%	61.1%	1.27%	-0.13%	2.38%
CCOc1nccc2c1nc(-c1nonc1N)n2CC	6.51%	2.51%	2.14%	4.54%	7.51%	3.59%	10.6%	5%	10.9%	2.6%	4.2%	6.66%	5.06%	2.14%	2.02%	0.14%	1.3%	-2.2%	1.21%	3.25%
ON=C1CCc2cc(-c3nc(C4CCNCC4)[nH]c3-c3ccncc3)ccc21	0.21%	0.52%	0.86%	-5.96%	-0.14%	-1.99%	5.39%	3.1%	2.75%		1.91%	-1.48%	2.99%	0.48%	0.61%	-2.95%	0.24%	-4.99%	-0.2%	0.16%
Oc1cccc(-c2nc(-c3ccccc3)[nH]c2-c2ccncc2)c1	0.53%	2.34%	1.64%	1.95%	7.19%	4%	9.16%	4.28%	5.69%	1.36%	1.85%	5.71%	19.5%	10.6%	43.8%	5.28%	19.5%	0.36%	-1.42%	3.99%
CN(c1ccc(NC(=O)Nc2ccc(OC(F)(F)F)cc2)cc1)c1ccnc(Nc2cccc(S(N)(=O)=O)c2)n1	60.4%	4.7%	21.8%	2.49%	20.3%	16.2%	53.9%	3.87%	23.3%	-0.53%	2.57%	13.8%	57.2%	44.4%	96.1%	28.6%	87.4%	2.56%	-2.45%	3.15%
C[C@@H](Oc1cc(-n2cnc3ccc(OC[C@@H](O)CO)cc32)sc1C(N)=O)c1ccccc1Cl	4.95%	-0.94%	0.05%	-7.07%	0.72%	-1.37%	8.23%	0.92%	6.57%	-1.57%	0.23%	0.03%	4.04%	-1.57%	-1.26%	0.49%	5.21%	-3.1%	2.03%	-0.16%
